Experimental data reported in PubChem BioAssay (NCATS).
Results filed as inconclusive are left out. Values without a mark were called inactive. Calls follow the shape of the dose curve; as a rule, active = well fitted cell-killing curve with a large enough effect; inconclusive = small, poorly fitted or top-dose-only effect; inactive = flat fitted curve, though single readings scatter.

Test: qHTS assay to identify small molecule inhibitors of chordoma cells - UCH-2 (AID 1259356)
Settings: UCH-2 chordoma viability, CellTiter-Glo ATP luminescence, 48 h; series mostly up to 46.1 µM; activity change, negative = inhibition: at the top concentration
% is scaled to controls: 0 for no effect and ±100 for the full control effect.

| SMILES | activity change, negative = inhibition [%] |
| --- | --- |
| CO[C@H]1C=CO[C@@]2(C)Oc3c(C)c(O)c4c(O)c(c5c(c4c3C2=O)=NC2(CCN(CC(C)C)CC2)N=5)NC(=O)/C(C)=C\C=C/[C@H](C)[C@H](O)[C@@H](C)[C@@H](O)[C@@H](C)[C@H](OC(C)=O)[C@@H]1C | 6.47 |
| CC1(C)C(C=C(Cl)Cl)C1C(=O)OCc1cccc(Oc2ccccc2)c1 (stereo not given) | 6.73 |
| CC(=O)Oc1cc(C)c(OC(C)=O)c2ccccc12 | 1.97 |
| O=C(O)C[C@H](O)C[C@H](O)/C=C/c1c(C2CC2)nc2ccccc2c1-c1ccc(F)cc1 | 2.56 |
| CC[C@H]1OC(=O)C[C@@H](O)[C@H](C)[C@@H](O[C@@H]2O[C@H](C)[C@@H](O)[C@H](N(C)C)[C@H]2O)[C@@H](CCN2C[C@H](C)C[C@H](C)C2)C[C@@H](C)C(=O)/C=C/C(C)=C/[C@@H]1CO[C@@H]1O[C@H](C)[C@@H](O)[C@@H](OC)[C@H]1OC | -1.18 |
| CC(C)C(=O)OCC(=O)[C@@]12O[C@H](C3CCCCC3)O[C@@H]1C[C@H]1[C@@H]3CCC4=CC(=O)C=C[C@]4(C)[C@H]3[C@@H](O)C[C@@]12C | -14 |
| CCOc1ccc2c(c1)C(C)=CC(C)(C)N2 | 1.99 |
| CC1(C)O[C@@H]2C[C@H]3[C@@H]4CCC5=CC(=O)C=C[C@]5(C)[C@H]4[C@@H](O)C[C@]3(C)[C@]2(C(=O)CO)O1 | -9.42 |
| C=C1CC[C@@H]2[C@](C)(CO)[C@H](O)CC[C@@]2(C)[C@@H]1C/C=C1/C(=O)OC[C@H]1O | -4.87 |
| CCCCC(=O)O[C@]1(C(=O)CO)[C@H](C)C[C@H]2[C@@H]3CCC4=CC(=O)C=C[C@]4(C)[C@@]3(F)[C@@H](O)C[C@@]21C | 2.98 |
